Reference: PubChem BioAssay (NCI)
About 79,000 compounds went through this panel and 15% of them were active in at least one assay; those are over-represented in the sample as a whole. Values without a mark were called inactive. Active and inactive are the calls of the source. No stated cut-off is given here; in the data, active means growth inhibition above about 70%; inactive means the rest.

Experiments:
[1] = NCI Yeast Anticancer Drug Screen. Data for the sgs1 strain (AID 173);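 further: 0% = growth of vehicle-only control cultures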; conditions: S. cerevisiae sgs1 mutant, stronger effect = higher value
In short: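 Each compound was added to cultures of the altered yeast strain. Growth was recorded, and inhibition was derived by comparison with vehicle controls.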

[2] = NCI Yeast Anticancer Drug Screen. Data for the mlh1 rad18 strain (AID 175); conditions: S. cerevisiae mlh1 rad18 strain growth inhibition, stronger effect = higher value
In short: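 Genetically defined yeast (DNA repair-deficient) exposed to compounds; growth inhibition determined relative to vehicle.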

[3] = NCI Yeast Anticancer Drug Screen. Data for the rad18 strain (AID 177); conditions: S. cerevisiae rad18 mutant growth inhibition, stronger effect = higher value
In short: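 Vehicle-treated cultures served as the baseline for scoring compound-induced growth inhibition in DNA-repair-mutant yeast.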

[4] = NCI Yeast Anticancer Drug Screen. Data for the wt1 strain (AID 149);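 further: 0% = growth of vehicle-treated wt1 cultures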; conditions: S. cerevisiae wt1 strain (SPY 50644) growth inhibition, stronger effect = higher value
In short: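 Readout: yeast growth inhibition, normalised to vehicle controls, in the wt1 strain exposed to test compounds.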

[5] = NCI Yeast Anticancer Drug Screen. Data for the rad50EPP+ strain (AID 151);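 further: 0% = growth of vehicle-treated control cultures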; conditions: S. cerevisiae rad50 mutant strain, stronger effect = higher value
In short: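 Vehicle-normalised growth inhibition; rad50EPP+ yeast strain, altered in DNA damage repair, compound-treated.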

[6] = NCI Yeast Anticancer Drug Screen. Data for the mgt1 strain (AID 153); conditions: S. cerevisiae mgt1 mutant growth inhibition, stronger effect = higher value
In short: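 Vehicle-normalized growth inhibition is determined in mgt1 yeast, a strain selected for a defined alteration in DNA repair or cell cycle control.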

[7] = NCI Yeast Anticancer Drug Screen. Data for the rad50 strain (AID 155);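 further: 0% = growth of vehicle-only cultures of the same strain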; conditions: S. cerevisiae rad50 strain growth inhibition, stronger effect = higher value
In short: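 Compounds were tested on a yeast strain with an engineered DNA damage repair alteration; the reported value is growth inhibition normalised to vehicle treatment.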

[8] = NCI Yeast Anticancer Drug Screen. Data for the mec2-1 strain (AID 157); conditions: S. cerevisiae mec2-1 strain, stronger effect = higher value
In short: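 Mutant yeast (mec2-1) grown with compound; growth inhibition relative to vehicle control reported.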

[9] = NCI Yeast Anticancer Drug Screen. Data for the rad14 strain (AID 159);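 further: 0% = growth of vehicle-treated control cultures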; conditions: S. cerevisiae rad14 strain growth inhibition, stronger effect = higher value
In short: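 Compound-treated yeast with a defined DNA-repair lesion; growth inhibition normalised to vehicle-treated cultures.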

[10] = NCI Yeast Anticancer Drug Screen. Data for the sgs1 mgt1 strain (AID 161);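 further: 0% = growth of cultures given vehicle only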; conditions: S. cerevisiae sgs1 mgt1 strain, stronger effect = higher value
In short: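 Compounds are added to genetically altered yeast, and growth is compared with cultures given vehicle alone to give percent inhibition.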

[11] = NCI Yeast Anticancer Drug Screen. Data for the CLN2oe strain (AID 163);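 further: 0% = growth of vehicle-only control cultures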; conditions: S. cerevisiae CLN2oe strain, stronger effect = higher value
In short: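 Compounds are applied to yeast harbouring a defined cell-cycle control change; reduced growth compared with vehicle-treated controls gives the value.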

[12] = NCI Yeast Anticancer Drug Screen. Data for the cln2 rad14 strain (AID 165);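 further: 0% = growth equal to vehicle treated cultures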; conditions: S. cerevisiae cln2 rad14 strain, stronger effect = higher value
In short: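 Readout is yeast growth inhibition versus vehicle-treated controls, using a strain with cln2 and rad14 alterations exposed to compound.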

[13] = NCI Yeast Anticancer Drug Screen. Data for the bub3 strain (AID 167); conditions: S. cerevisiae bub3 mutant strain, stronger effect = higher value
In short: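 Growth of a checkpoint-deficient yeast mutant is measured after compound exposure. Values represent inhibition relative to vehicle.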

[14] = NCI Yeast Anticancer Drug Screen. Data for the wt2 strain (AID 169);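 further: 0% = growth of vehicle-treated yeast cultures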; conditions: S. cerevisiae wt2 strain growth inhibition, stronger effect = higher value
In short: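 Against vehicle-treated controls, the growth of yeast exposed to each compound was compared, and the inhibition was recorded.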

[15] = NCI Yeast Anticancer Drug Screen. Data for the mlh1 strain (AID 171);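 further: 0% = growth of vehicle-treated control cultures of the same strain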; conditions: S. cerevisiae mlh1 strain growth inhibition, stronger effect = higher value
In short: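 Measured: yeast growth. Reference: vehicle-treated controls. Organism: strain with a defined alteration affecting DNA damage repair or cell cycle control, treated with compound.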

[16] = at 5.0 µM (retest, dose inferred, filed as 0.5)
[17] = at 50.0 µM (retest, dose inferred, filed as 5.0)

C/C(CCl)=N/NC1=NC(c2ccccc2Cl)P(=O)(NCCCNP2(=O)SC(N/N=C(/C)CCl)=NC2c2ccccc2Cl)S1 (centres undefined)
growth inhibition ([1]; at 1.2 µM): 0% | growth inhibition ([1]; at 3.7 µM): -2% | growth inhibition ([1]; at 11.0 µM): 0% | growth inhibition ([1]; at 33.0 µM): 19% | growth inhibition ([1]; at 100.0 µM): 16% | growth inhibition [2, 16]: -5% | growth inhibition [2, 17]: 18% | growth inhibition ([2]; at 50.0 µM): 95.9% (active) | growth inhibition ([3]; at 1.2 µM): 1% | growth inhibition ([3]; at 3.7 µM): 10% | growth inhibition ([3]; at 11.0 µM): 9% | growth inhibition ([3]; at 33.0 µM): 27% | growth inhibition ([3]; at 100.0 µM): 23%

CC[C@@]1(O)C(=O)OCc2c1cc1n(c2=O)Cc2cc3c(NC(=O)CN)cccc3nc2-1
growth inhibition ([4]; at 1.2 µM): 1% | growth inhibition ([4]; at 3.7 µM): -1% | growth inhibition ([4]; at 11.0 µM): -2% | growth inhibition ([4]; at 33.0 µM): -3% | growth inhibition ([4]; at 100.0 µM): 0% | growth inhibition ([5]; at 1.2 µM): -4% | growth inhibition ([5]; at 3.7 µM): 2% | growth inhibition ([5]; at 11.0 µM): 6% | growth inhibition ([5]; at 33.0 µM): 19% | growth inhibition ([5]; at 100.0 µM): 49% | growth inhibition ([6]; at 1.2 µM): -3% | growth inhibition ([6]; at 3.7 µM): 1% | growth inhibition ([6]; at 11.0 µM): 0% | growth inhibition ([6]; at 33.0 µM): -1% | growth inhibition ([6]; at 100.0 µM): -3% | growth inhibition ([7]; at 1.2 µM): 8% | growth inhibition ([7]; at 3.7 µM): 21% | growth inhibition [7, 16]: 1% | growth inhibition ([7]; at 11.0 µM): 54% | growth inhibition ([7]; at 33.0 µM): 79% (active) | growth inhibition [7, 17]: 72% (active) | growth inhibition ([7]; at 50.0 µM): 88.2% (active) | growth inhibition ([7]; at 100.0 µM): 88% (active) | growth inhibition ([8]; at 1.2 µM): -3% | growth inhibition ([8]; at 3.7 µM): -4% | growth inhibition [8, 16]: -9% | growth inhibition ([8]; at 11.0 µM): -3% | growth inhibition ([8]; at 33.0 µM): 1% | growth inhibition [8, 17]: -5% | growth inhibition ([8]; at 50.0 µM): -11.8% | growth inhibition ([8]; at 100.0 µM): 19% | growth inhibition ([9]; at 1.2 µM): 2% | growth inhibition ([9]; at 3.7 µM): -4% | growth inhibition ([9]; at 11.0 µM): 0% | growth inhibition ([9]; at 33.0 µM): -4% | growth inhibition ([9]; at 100.0 µM): -1% | growth inhibition [10, 16]: -11% | growth inhibition [10, 17]: -3% | growth inhibition ([10]; at 50.0 µM): -1.65% | growth inhibition ([11]; at 1.2 µM): 0% | growth inhibition ([11]; at 3.7 µM): -2% | growth inhibition ([11]; at 11.0 µM): -1% | growth inhibition ([11]; at 33.0 µM): -2% | growth inhibition ([11]; at 100.0 µM): 0% | growth inhibition [12, 16]: -35% | growth inhibition [12, 17]: -26% | growth inhibition ([12]; at 50.0 µM): 26.9% | growth inhibition ([13]; at 1.2 µM): -12% | growth inhibition ([13]; at 3.7 µM): -6% | growth inhibition [13, 16]: -19% | growth inhibition ([13]; at 11.0 µM): 8% | growth inhibition ([13]; at 33.0 µM): 7% | growth inhibition [13, 17]: -3% | growth inhibition ([13]; at 50.0 µM): 8.3% | growth inhibition ([13]; at 100.0 µM): -6% | growth inhibition ([14]; at 1.2 µM): -1% | growth inhibition ([14]; at 3.7 µM): 1% | growth inhibition ([14]; at 11.0 µM): 0% | growth inhibition ([14]; at 33.0 µM): -1% | growth inhibition ([14]; at 100.0 µM): 0% | growth inhibition ([15]; at 1.2 µM): -5% | growth inhibition ([15]; at 3.7 µM): -3% | growth inhibition ([15]; at 11.0 µM): -3% | growth inhibition ([15]; at 33.0 µM): -6% | growth inhibition ([15]; at 100.0 µM): 2% | growth inhibition ([1]; at 1.2 µM): -2% | growth inhibition ([1]; at 3.7 µM): -3% | growth inhibition ([1]; at 11.0 µM): -2% | growth inhibition ([1]; at 33.0 µM): -1% | growth inhibition ([1]; at 100.0 µM): 7% | growth inhibition [2, 16]: -12% | growth inhibition [2, 17]: -9% | growth inhibition ([2]; at 50.0 µM): -0.55% | growth inhibition ([3]; at 1.2 µM): -18% | growth inhibition ([3]; at 3.7 µM): -6% | growth inhibition ([3]; at 11.0 µM): -19% | growth inhibition ([3]; at 33.0 µM): -8% | growth inhibition ([3]; at 100.0 µM): -10%

CCN(CCCl)CCCCNc1c2ccccc2nc2ccc(OC)cc12
growth inhibition ([4]; at 1.2 µM): 3% | growth inhibition ([4]; at 3.7 µM): 8% | growth inhibition ([4]; at 11.0 µM): 32% | growth inhibition ([4]; at 33.0 µM): 74% (active) | growth inhibition ([4]; at 100.0 µM): 95% (active) | growth inhibition ([5]; at 1.2 µM): 18% | growth inhibition ([5]; at 3.7 µM): 39% | growth inhibition ([5]; at 11.0 µM): 63% | growth inhibition ([5]; at 33.0 µM): 77% (active) | growth inhibition ([5]; at 100.0 µM): 90% (active) | growth inhibition ([6]; at 1.2 µM): 9% | growth inhibition ([6]; at 3.7 µM): 14% | growth inhibition ([6]; at 11.0 µM): 42% | growth inhibition ([6]; at 33.0 µM): 86% (active) | growth inhibition ([6]; at 100.0 µM): 97% (active) | growth inhibition ([7]; at 1.2 µM): 38% | growth inhibition ([7]; at 3.7 µM): 64% | growth inhibition [7, 16]: 46% | growth inhibition ([7]; at 11.0 µM): 84% (active) | growth inhibition ([7]; at 33.0 µM): 91% (active) | growth inhibition [7, 17]: 46% | growth inhibition ([7]; at 50.0 µM): 85.8% (active) | growth inhibition ([7]; at 100.0 µM): 95% (active) | growth inhibition ([8]; at 1.2 µM): 9% | growth inhibition ([8]; at 3.7 µM): 18% | growth inhibition [8, 16]: 26% | growth inhibition ([8]; at 11.0 µM): 48% | growth inhibition ([8]; at 33.0 µM): 94% (active) | growth inhibition [8, 17]: 26% | growth inhibition ([8]; at 50.0 µM): 74.2% (active) | growth inhibition ([8]; at 100.0 µM): 97% (active) | growth inhibition ([9]; at 1.2 µM): 4% | growth inhibition ([9]; at 3.7 µM): 17% | growth inhibition ([9]; at 11.0 µM): 80% (active) | growth inhibition ([9]; at 33.0 µM): 95% (active) | growth inhibition ([9]; at 100.0 µM): 98% (active) | growth inhibition [10, 16]: 60% | growth inhibition [10, 17]: 60% | growth inhibition ([10]; at 50.0 µM): 72.1% (active) | growth inhibition ([11]; at 1.2 µM): 8% | growth inhibition ([11]; at 3.7 µM): 33% | growth inhibition ([11]; at 11.0 µM): 57% | growth inhibition ([11]; at 33.0 µM): 78% (active) | growth inhibition ([11]; at 100.0 µM): 95% (active) | growth inhibition [12, 16]: 24% | growth inhibition [12, 17]: 24% | growth inhibition ([12]; at 50.0 µM): 77.9% (active) | growth inhibition ([13]; at 1.2 µM): -21% | growth inhibition ([13]; at 3.7 µM): -14% | growth inhibition [13, 16]: -15% | growth inhibition ([13]; at 11.0 µM): 38% | growth inhibition ([13]; at 33.0 µM): 82% (active) | growth inhibition [13, 17]: -15% | growth inhibition ([13]; at 50.0 µM): 60.9% | growth inhibition ([13]; at 100.0 µM): 94% (active) | growth inhibition ([14]; at 1.2 µM): 4% | growth inhibition ([14]; at 3.7 µM): 13% | growth inhibition ([14]; at 11.0 µM): 38% | growth inhibition ([14]; at 33.0 µM): 82% (active) | growth inhibition ([14]; at 100.0 µM): 95% (active) | growth inhibition ([15]; at 1.2 µM): 4% | growth inhibition ([15]; at 3.7 µM): 16% | growth inhibition ([15]; at 11.0 µM): 51% | growth inhibition ([15]; at 33.0 µM): 70% (active) | growth inhibition ([15]; at 100.0 µM): 96% (active) | growth inhibition ([1]; at 1.2 µM): 46% | growth inhibition ([1]; at 3.7 µM): 69% | growth inhibition ([1]; at 11.0 µM): 82% (active) | growth inhibition ([1]; at 33.0 µM): 90% (active) | growth inhibition ([1]; at 100.0 µM): 96% (active) | growth inhibition [2, 16]: 18% | growth inhibition [2, 17]: 18% | growth inhibition ([2]; at 50.0 µM): 69.5% | growth inhibition ([3]; at 1.2 µM): 66% | growth inhibition ([3]; at 3.7 µM): 80% (active) | growth inhibition ([3]; at 11.0 µM): 90% (active) | growth inhibition ([3]; at 33.0 µM): 94% (active) | growth inhibition ([3]; at 100.0 µM): 95% (active)
